Measured values reported in PubChem BioAssay AID1850 (Southern Research Specialized Biocontainment Screening …, 2009).
The campaign covered roughly 310,000 compounds. About 1,000 (0.32%) were called active. A selection follows. Potency and affinity values are given separately. Unmarked numbers belong to inactive results. No rule for the calls is given here.

test: Inhibition of PhoP regulon, Salmonella typhi GFP reporter cells, confirmation, 4 h (AID 1850); conditions: Salmonella Typhi PhoP-promoter GFP reporter, fluorescence, at 50 µM, active compounds read high;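 also: 0% = induced wells with vehicle and 100% = uninduced wells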

In order of falling inhibition:
1. Cc1cc(C(=O)N/N=C/c2ccc([N+](=O)[O-])s2)n[nH]1  21.5%
2. COc1ccc2c(c1)CC(N1CCN(C)CC1)c1cc(OC)ccc1S2 (configuration not stated)  21.4%
3. Cn1c(SCC(=O)N/N=C/c2ccc([N+](=O)[O-])s2)nnc1-c1ccccc1  17.5%
4. S=C(NC1CC2CCC1C2)N1CCN(c2cccc(Cl)c2)CC1 (configuration not stated)  15.8%
5. CC(C)c1ccc2c(c1)C(N1CCN(C)CC1)Cc1cccnc1S2 (configuration not stated)  15.7%
6. CCOc1ccc(OCCSc2nc(N)cc(=O)[nH]2)cc1  12.9%
7. CSc1ccc2c(c1)C(N1CCN(C)CC1)Cc1ccccc1S2 (configuration not stated)  12.9%
8. O=C(Nc1cccnc1)c1ccc(Br)s1  12.6%
9. Fc1ccc2c(c1)Sc1ccc(Cl)cc1CC2N1CCN(CCC2OCCO2)CC1 (configuration not stated)  12.3%
10. CC(C)OCCCNc1ncnc2c1[nH]c1ccccc12  11.2%
11. CCCNC(=O)COc1coc(CN2CCN(c3cccc(Cl)c3)CC2)cc1=O  9.58%
12. COc1ccc(CC(=O)NNC(=S)NC(=O)c2cccnc2)cc1  9.02%
13. O=C(CSc1nnc(SCc2ccccc2)s1)N/N=C/C=C/c1ccccc1[N+](=O)[O-]  8.59%
14. COCCNc1ncnc2c1[nH]c1ccccc12  8.5%
15. O=C(Nc1ccc2c(c1)CCC2)c1ccc(Cl)nc1  8.38%
16. CN1CCN(C2Cc3ccc(F)cc3Sc3cc(F)c(Cl)cc32)CC1 (configuration not stated)  8.23%
17. N#C/C(=C\c1ccc([N+](=O)[O-])o1)c1nc2ccccc2[nH]1  7.25%
18. CNNC(=S)Nc1cccc(C(F)(F)F)c1  6.82%
19. COc1cccc(NC(=O)CCCCCN2C(=O)[C@@H]3Cc4ccccc4CN3C2=O)c1  6.78%
20. COc1cc(OC)c(OC)cc1CNCCNC(=O)c1nonc1N  6.25%
21. Cc1ccccc1OCC(O)CN1CCN(c2ccc(Cl)cc2)CC1 (configuration not stated)  6.16%
22. O=C(c1cc(Br)ccc1Cl)N1CCCC1  6%
23. CCN(CC(=O)NCc1ccc(Cl)cc1)C(=O)CSc1cccc(C(F)(F)F)c1  5.75%
24. O=C(OCCN=C1NS(=O)(=O)c2ccccc21)c1ccco1  5.3%
25. FC(F)C(F)(F)c1cc(-c2ccccc2)n[nH]1  5.29%
26. CCc1cc(C(=O)Nc2ccc(OC)nc2)sc1C  4.89%
27. COc1ccc(-c2noc(N3CCCC(C(=O)Nc4ccccc4F)C3)n2)cc1 (configuration not stated)  4.79%
28. COC(=O)CC1C(=O)NCCN1C(=S)Nc1ccc(F)cc1 (configuration not stated)  4.44%
29. Cc1ccc(CNC(=O)CSCc2ccccc2F)cc1  3.95%
30. COc1ccc(CNc2ncnc3c2[nH]c2cc(OC)c(OC)cc23)cc1  3.65%
31. O=S(=O)(c1ccc(F)c(F)c1F)N1CCN(C(=S)NC2CC3CCC2C3)CC1 (configuration not stated)  3.26%
32. COC(=O)C(C)NC(=S)N1CC2C[C@@H](C1)Cn1c2cccc1=O (some centres not stated)  3.1%
33. COc1ccc(NC(=O)c2cccs2)cn1  2.51%
34. Cc1c(-n2cc(C(=O)O)c(=O)c3cc(F)c(N4CCCC(O)C4)c(F)c32)c(=O)n(-c2ccccc2)n1C (configuration not stated)  2.49%
35. OCCCNc1ncnc2c1[nH]c1ccccc12  2.26%
36. Cn1c(SCC(=O)N/N=C/c2cc([N+](=O)[O-])ccc2O)nnc1-c1ccccc1  2.1%
37. OCCCCCNc1ncnc2ccccc12  2.05%
38. NC(=O)CSc1nnc(Cn2c(=O)sc3ccccc32)n1CCc1ccccc1  1.95%
39. COCCCN1CCN(C2Cc3ccccc3Sc3ccc(Cl)cc32)CC1 (configuration not stated)  1.9%
40. Cc1ccccc1N1C(=O)c2sc3nc4c(c(=O)n3c2C1=O)CCC4  0.93%
41. COc1ccc(S(=O)(=O)N2CCc3ccccc32)cc1C(=O)O  0.91%
42. CCn1c(=O)cc(SCC(=O)N2CCOCC2)c2ccccc21  0.81%
43. CCN(CC)CCCNc1ncnc2ccccc12  0.53%
44. COC/C=C/C1=CC2=CC(=O)C(C)(OC(=O)c3cnc4ccccc4n3)C(=O)C2=CN1c1cccc(C#N)c1 (configuration not stated)  0.42%
45. COCC(=O)NNS(=O)(=O)c1ccccc1[N+](=O)[O-]  0.41%
46. CCOCCCNc1ncnc2c1[nH]c1ccccc12  0.37%
47. O=S(=O)(c1ccc(-c2csc(-c3cccnc3)n2)cc1)N1CCCC1  0%
48. O=C(CC1SC2=NCCN2C1=O)Nc1ccc(Cl)cc1 (configuration not stated)  -0.31%
49. CCn1cc(C(=O)c2cccs2)c2ccccc21  -0.847%
50. O=C(N/N=C/c1ccc([N+](=O)[O-])s1)c1ccncc1  -1.03%
51. COc1ccccc1C(=O)NC(C(=O)NCCc1nc2ccccc2[nH]1)=C(C)C  -1.36%
52. Cc1cccc(OCCc2c(C)[nH]c(=S)[nH]c2=O)c1  -1.55%
53. OC1CCCN(Cc2cccc3ccccc23)C1 (configuration not stated)  -1.87%
54. COc1cc([N+](=O)[O-])cc(/C=N/NC(=O)c2cc(-c3ccccc3)nc3ccccc23)c1O  -2.11%
55. Cc1ccc(NS(=O)(=O)c2ccc(C(=O)NCC(c3ccco3)N(C)C)cc2)cc1 (configuration not stated)  -2.21%
56. CCCc1ccc(/C=C2\C(=O)c3ccccc3C(O)=C2C(=O)OCC)cc1  -2.52%
57. C/C(=N\NC(=O)c1cccnc1)c1ccccc1  -2.72%
58. Cc1n[nH]c(C)c1CCNC(=O)C1CCC(=O)N(CCc2cccc(F)c2)C1 (configuration not stated)  -2.89%
59. Cc1nnc(NC(=O)CCSc2ccc(Cl)cc2)s1  -3%
60. Cc1ccc(O)c(-c2cc(C(F)(F)C(F)F)[nH]n2)c1  -3.16%
61. Cc1c(NC(=O)c2nn3c(c2Br)NC(c2ccccc2)CC3C(F)(F)F)c(=O)n(-c2ccccc2)n1C (configuration not stated)  -3.46%
62. CC(=O)Nc1ccc(S(=O)(=O)NCC2CCC(C(=O)NCCCN3CCCC3=O)CC2)cc1 (configuration not stated)  -3.51%
63. Cc1ccc(OCCC(=O)Nc2ccc(S(=O)(=O)Nc3cc(C)nc(C)n3)cc2)cc1  -3.66%
64. COC(=O)N/N=C/c1ccc([N+](=O)[O-])s1  -3.8%
65. Cc1ccc(C(=O)N/N=C\c2cccs2)cn1  -3.85%
66. O=C(CCC(=O)c1ccc(F)cc1)NC1CCCN(Cc2ccccc2F)C1 (configuration not stated)  -3.89%
67. O=C(CSc1nc2[nH]ncc2c(=O)n1-c1ccc(Cl)c(Cl)c1)NCc1ccccc1Cl  -3.93%
68. CC1CCCN(C(=S)NCc2ccccc2)C1 (configuration not stated)  -5.12%
69. N#CCC(=O)Nc1ccc(C(=O)OCC(=O)Nc2ccccc2Sc2ccccc2)cc1  -5.37%
70. CCn1cc(C(=O)O)c(=O)c2cnc(N3CCN(C(=S)Nc4ccc(F)cc4)CC3)nc21  -5.98%
71. CCn1cc(C(=O)N2CCN(c3ccccc3F)CC2)c(=O)c2ccc(C)nc21  -6.12%
72. O=C(c1cccc(S(=O)(=O)N2CCCC2)c1)N1CCN(c2ccccc2F)CC1  -7.17%
73. O=c1c2[nH]c3ccccc3c2ncn1CCC1=CCCCC1  -7.17%
74. CCN1C(=O)CSC1=Nc1ccc(OC)cc1  -7.25%
75. CCOC(=O)c1cccnc1NC(=O)c1ccccc1  -7.33%
76. COC(=O)C1=C(N)Oc2cc(N(C)C)ccc2C1c1ccccc1OC (configuration not stated)  -7.55%
77. Cc1cc(C)n(CC(O)Cn2cnc3c2c(=O)n(C)c(=O)n3C)n1 (configuration not stated)  -7.83%
78. CCc1sc(C(=O)Nc2cccnc2)cc1Br  -8.13%
79. c1cc2ccc3ccc(CN4CCOCC4)c4ccc(c1)c2c34  -8.34%
80. COc1ccc(C2=NN(CN3C(=O)C(=O)c4ccccc43)C(c3ccc(OC)cc3)C2)cc1 (configuration not stated)  -8.46%
81. COC(=O)c1[nH]c2cc(OC)ccc2c1NC(=O)c1ccc2c(c1)OCO2  -8.72%
82. O=C(NCc1cccnc1)c1cc(Sc2ccc(F)cc2F)nc2ccccc12  -9.05%
83. CC1CCN(c2c(NCC3CCC(C(=O)NCc4ccccc4)CC3)c(=O)c2=O)CC1 (configuration not stated)  -9.12%
84. c1ccc(-c2cc(-c3ccncc3)nc3ccc4ccccc4c23)cc1  -9.12%
85. C=CCNC(=O)c1cc2cccc(OC)c2oc1=O  -9.75%
86. CCOC(=O)C1=C(O)c2ccccc2C(=O)/C1=C\c1ccc(CC)cc1  -9.78%
87. O=C(CSc1nccc(=O)[nH]1)N1CCOCC1  -10%
88. Cc1ccc2nc(/C(C#N)=C/c3ccc(-c4cccc([N+](=O)[O-])c4)o3)[nH]c2c1  -10.4%
89. O=C(N/N=C\c1ccc([N+](=O)[O-])s1)c1cncc(Br)c1  -10.5%
90. CN(CCCCN1CCOCC1)Cc1nc(-c2ccc3c(c2)OCO3)no1  -10.5%
91. O=c1nc(-c2ccccc2)n(-c2ccc(Cl)cc2)[nH]1  -11%
92. Cc1cc(C)c(C(=O)/C=C/c2cccc3ccccc23)c(=O)[nH]1  -11.9%
93. Nc1ccc2c(c1)N1CCN=C1S2  -12.9%
94. Cc1ccc(C(=O)N/N=C/c2ccc([N+](=O)[O-])s2)cc1  -14.9%
95. Cc1ccccc1N1CC(C(=O)NC2CCCC2)CC1=O (configuration not stated)  -18.4%
96. CN1CCN(CCOC2Cc3ccccc3Sc3ccc(Cl)cc32)CC1 (configuration not stated)  -19.4%
97. Nc1ccc(C(=O)Oc2ccc([N+](=O)[O-])cc2)c(O)c1  -25%
